# Tests used:
# Assay in all cases: DAPPL (digital affinity profiling via proximity ligation, sequencing); 10 mM Tris-HCl pH 7.5, 50 mM NaCl, 1 mM DTT, 4% glycerol, room temperature, 30 min; GST-TFs on glutathione beads, 16-mer random dsDNA library, 0.1% formaldehyde crosslink after washing; high values mean tight binding
# FEV = molecular target: T1, FEV (Homo sapiens, UniProt Q99581 1-238); conditions: protein: recombinant; tags: N-terminal GST; dsDNA, one strand shown
# T1 sequence: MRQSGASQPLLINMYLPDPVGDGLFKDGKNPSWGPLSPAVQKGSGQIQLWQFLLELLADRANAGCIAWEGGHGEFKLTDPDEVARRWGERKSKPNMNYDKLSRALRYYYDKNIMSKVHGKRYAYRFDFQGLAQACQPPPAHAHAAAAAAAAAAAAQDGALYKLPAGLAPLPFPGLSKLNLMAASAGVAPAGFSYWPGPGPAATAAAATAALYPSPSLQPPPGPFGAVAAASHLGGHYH
# How it was run: (§1)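 Human transcription factors fused to GST were expressed in yeast, captured on glutathione beads, given DNA barcodes and pooled with a GST-only negative control. Pools were incubated with 200 nmole of a 16-mer random double-stranded DNA library in Tris/NaCl/DTT/glycerol buffer at room temperature for 30 min. They were then washed, crosslinked with 0.1% formaldehyde, proximity-ligated (BsaI/T4 ligase, 1 h, 37 °C), PCR-amplified and sequenced on an Illumina NextSeq500. Binding signal is each 6-mer's read frequency for a factor divided by its frequency for the GST control.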
# ETV5 = ETV5 (Homo sapiens, UniProt P41161 1-510); conditions: protein: recombinant; tags: N-terminal GST; dsDNA, one strand shown
# How it was run: as §1
# HSF1 = HSF1 (Homo sapiens, UniProt Q00613 1-529); conditions: protein: recombinant; tags: N-terminal GST; chain copies: 3; dsDNA, one strand shown
# How it was run: as §1
# SPIC = molecular target: T2, SPIC (Homo sapiens, UniProt Q8N5J4 1-248); conditions: protein: recombinant; tags: N-terminal GST; dsDNA, one strand shown
# T2 sequence: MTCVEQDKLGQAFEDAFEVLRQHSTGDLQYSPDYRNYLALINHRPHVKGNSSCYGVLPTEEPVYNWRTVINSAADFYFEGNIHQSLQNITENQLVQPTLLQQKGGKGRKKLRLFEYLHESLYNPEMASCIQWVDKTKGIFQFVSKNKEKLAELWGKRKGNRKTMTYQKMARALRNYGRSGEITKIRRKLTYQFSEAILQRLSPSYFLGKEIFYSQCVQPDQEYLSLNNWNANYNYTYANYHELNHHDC
# How it was run: as §1
# ELF4 = ELF4 (Homo sapiens, UniProt Q99607 1-663); conditions: protein: recombinant; tags: N-terminal GST; dsDNA, one strand shown
# How it was run: as §1
# ELK4 = molecular target: T3, ELK4 (Homo sapiens, UniProt P28324-2 1-405); conditions: protein: recombinant; tags: N-terminal GST; dsDNA, one strand shown
# T3 sequence: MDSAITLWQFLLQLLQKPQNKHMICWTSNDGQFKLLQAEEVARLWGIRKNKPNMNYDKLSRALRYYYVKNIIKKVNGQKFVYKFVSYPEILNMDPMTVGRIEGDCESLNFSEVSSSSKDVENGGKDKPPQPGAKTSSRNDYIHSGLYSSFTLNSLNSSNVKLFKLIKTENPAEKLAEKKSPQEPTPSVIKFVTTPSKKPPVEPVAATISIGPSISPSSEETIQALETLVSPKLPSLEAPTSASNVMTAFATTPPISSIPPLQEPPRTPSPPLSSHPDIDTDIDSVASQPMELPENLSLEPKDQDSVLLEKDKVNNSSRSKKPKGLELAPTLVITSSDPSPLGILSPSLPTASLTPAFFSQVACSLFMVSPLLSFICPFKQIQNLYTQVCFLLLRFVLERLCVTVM
# How it was run: as §1
# ETV2 = molecular target: T4, ETV2 (Homo sapiens, UniProt O00321 1-342); conditions: protein: recombinant; tags: N-terminal GST; dsDNA, one strand shown
# T4 sequence: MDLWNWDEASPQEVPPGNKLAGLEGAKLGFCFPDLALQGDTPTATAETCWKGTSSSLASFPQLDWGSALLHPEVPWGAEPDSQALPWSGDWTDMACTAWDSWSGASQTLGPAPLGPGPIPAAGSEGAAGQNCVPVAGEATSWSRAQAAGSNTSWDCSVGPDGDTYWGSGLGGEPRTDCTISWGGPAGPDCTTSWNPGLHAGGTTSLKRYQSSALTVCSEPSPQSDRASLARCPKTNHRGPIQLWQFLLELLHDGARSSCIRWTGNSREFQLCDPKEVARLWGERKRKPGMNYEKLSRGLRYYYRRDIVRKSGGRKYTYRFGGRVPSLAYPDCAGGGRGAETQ
# How it was run: as §1
# ELF3 = molecular target: T5, ELF3 (Homo sapiens, UniProt P78545 1-371); conditions: protein: recombinant; tags: N-terminal GST; dsDNA, one strand shown
# T5 sequence: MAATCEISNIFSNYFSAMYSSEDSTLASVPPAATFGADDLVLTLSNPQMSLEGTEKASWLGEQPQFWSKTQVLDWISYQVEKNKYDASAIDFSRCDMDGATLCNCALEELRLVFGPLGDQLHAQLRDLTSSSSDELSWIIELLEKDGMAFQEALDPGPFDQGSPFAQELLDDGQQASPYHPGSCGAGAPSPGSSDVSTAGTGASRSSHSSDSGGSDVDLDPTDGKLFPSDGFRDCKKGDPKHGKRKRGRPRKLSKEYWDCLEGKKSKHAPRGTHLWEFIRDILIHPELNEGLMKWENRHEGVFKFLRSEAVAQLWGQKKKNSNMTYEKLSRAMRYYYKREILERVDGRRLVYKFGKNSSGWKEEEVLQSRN
# How it was run: as §1
# CRX = CRX (Homo sapiens, UniProt O43186 1-299); conditions: protein: recombinant; tags: N-terminal GST; dsDNA, one strand shown
# How it was run: as §1
# ETV1 = ETV1 (Homo sapiens, UniProt P50549 1-477); conditions: protein: recombinant; tags: N-terminal GST; dsDNA, one strand shown
# How it was run: as §1
# ERF = molecular target: T6, ERF (Homo sapiens, UniProt P50548 1-548); conditions: protein: recombinant; tags: N-terminal GST; dsDNA, one strand shown
# T6 sequence: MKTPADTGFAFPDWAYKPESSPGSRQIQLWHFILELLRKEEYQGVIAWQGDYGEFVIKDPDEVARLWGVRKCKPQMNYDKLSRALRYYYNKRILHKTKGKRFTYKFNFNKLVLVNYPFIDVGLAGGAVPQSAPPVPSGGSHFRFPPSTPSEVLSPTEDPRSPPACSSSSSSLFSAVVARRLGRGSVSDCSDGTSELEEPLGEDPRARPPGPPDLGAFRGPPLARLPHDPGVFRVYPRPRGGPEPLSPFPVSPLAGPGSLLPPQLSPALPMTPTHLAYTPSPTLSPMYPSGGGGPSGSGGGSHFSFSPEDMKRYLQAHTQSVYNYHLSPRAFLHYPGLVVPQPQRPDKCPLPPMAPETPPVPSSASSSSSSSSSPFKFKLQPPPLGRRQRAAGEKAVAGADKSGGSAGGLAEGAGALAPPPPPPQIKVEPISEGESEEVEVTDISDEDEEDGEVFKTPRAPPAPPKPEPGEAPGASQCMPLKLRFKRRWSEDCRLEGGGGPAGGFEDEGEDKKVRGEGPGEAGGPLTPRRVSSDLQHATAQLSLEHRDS
# How it was run: as §1
# ETV3L = molecular target: T7, ETV3L (Homo sapiens, UniProt Q6ZN32 1-361); conditions: protein: recombinant; tags: N-terminal GST; dsDNA, one strand shown
# T7 sequence: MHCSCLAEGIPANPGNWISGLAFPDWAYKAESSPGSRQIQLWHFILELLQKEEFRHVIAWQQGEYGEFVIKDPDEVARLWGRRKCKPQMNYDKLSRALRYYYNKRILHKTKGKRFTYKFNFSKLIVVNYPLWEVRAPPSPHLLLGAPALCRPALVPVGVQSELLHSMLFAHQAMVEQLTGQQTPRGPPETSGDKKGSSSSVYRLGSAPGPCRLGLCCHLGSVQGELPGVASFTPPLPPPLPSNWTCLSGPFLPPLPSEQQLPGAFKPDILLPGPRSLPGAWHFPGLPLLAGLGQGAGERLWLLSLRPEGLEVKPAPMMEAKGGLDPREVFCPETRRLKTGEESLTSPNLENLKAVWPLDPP
# How it was run: as §1
# ETS2 = molecular target: T8, ETS2 (Homo sapiens, UniProt P15036 1-469); conditions: protein: recombinant; tags: N-terminal GST; dsDNA, one strand shown
# T8 sequence: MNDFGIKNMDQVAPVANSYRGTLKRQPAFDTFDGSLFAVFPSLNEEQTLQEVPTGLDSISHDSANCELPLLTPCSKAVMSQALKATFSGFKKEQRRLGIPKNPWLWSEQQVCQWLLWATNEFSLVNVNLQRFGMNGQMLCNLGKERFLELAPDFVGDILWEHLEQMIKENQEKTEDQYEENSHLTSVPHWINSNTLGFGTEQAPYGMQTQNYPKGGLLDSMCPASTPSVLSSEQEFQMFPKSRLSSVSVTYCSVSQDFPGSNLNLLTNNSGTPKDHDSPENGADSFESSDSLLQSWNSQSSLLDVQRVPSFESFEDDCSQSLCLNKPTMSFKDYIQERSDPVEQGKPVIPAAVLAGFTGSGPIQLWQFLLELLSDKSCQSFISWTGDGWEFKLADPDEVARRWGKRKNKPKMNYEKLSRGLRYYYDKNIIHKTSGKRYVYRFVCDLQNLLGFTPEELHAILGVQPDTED
# How it was run: as §1
# SPDEF = molecular target: T9, SPDEF (Homo sapiens, UniProt O95238 1-335); conditions: protein: recombinant; tags: N-terminal GST; dsDNA, one strand shown
# T9 sequence: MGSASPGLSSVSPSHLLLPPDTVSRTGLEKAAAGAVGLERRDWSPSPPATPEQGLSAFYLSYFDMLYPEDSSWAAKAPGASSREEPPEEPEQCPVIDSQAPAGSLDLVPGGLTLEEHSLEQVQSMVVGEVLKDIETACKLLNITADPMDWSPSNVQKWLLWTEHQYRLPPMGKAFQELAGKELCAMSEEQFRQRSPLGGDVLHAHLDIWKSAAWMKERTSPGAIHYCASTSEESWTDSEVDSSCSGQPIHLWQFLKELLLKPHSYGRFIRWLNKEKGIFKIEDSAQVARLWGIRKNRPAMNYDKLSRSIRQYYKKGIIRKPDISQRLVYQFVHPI
# How it was run: as §1
# ETV7 = molecular target: T10, ETV7 (Homo sapiens, UniProt Q9Y603 1-341); conditions: protein: recombinant; tags: N-terminal GST; dsDNA, one strand shown
# T10 sequence: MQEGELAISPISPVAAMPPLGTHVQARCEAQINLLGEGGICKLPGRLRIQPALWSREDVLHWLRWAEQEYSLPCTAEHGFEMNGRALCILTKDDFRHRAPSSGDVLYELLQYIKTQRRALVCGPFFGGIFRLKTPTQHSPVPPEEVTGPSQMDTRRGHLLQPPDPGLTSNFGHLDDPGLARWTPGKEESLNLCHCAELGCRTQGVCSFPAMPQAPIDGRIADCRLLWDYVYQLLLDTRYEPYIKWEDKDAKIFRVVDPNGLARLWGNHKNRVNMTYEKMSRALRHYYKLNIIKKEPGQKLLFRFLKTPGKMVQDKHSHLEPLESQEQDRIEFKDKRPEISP
# How it was run: as §1
# ELF5 = molecular target: T11, ELF5 (Homo sapiens, UniProt Q9UKW6-2 1-255); conditions: protein: recombinant; tags: N-terminal GST; dsDNA, one strand shown
# T11 sequence: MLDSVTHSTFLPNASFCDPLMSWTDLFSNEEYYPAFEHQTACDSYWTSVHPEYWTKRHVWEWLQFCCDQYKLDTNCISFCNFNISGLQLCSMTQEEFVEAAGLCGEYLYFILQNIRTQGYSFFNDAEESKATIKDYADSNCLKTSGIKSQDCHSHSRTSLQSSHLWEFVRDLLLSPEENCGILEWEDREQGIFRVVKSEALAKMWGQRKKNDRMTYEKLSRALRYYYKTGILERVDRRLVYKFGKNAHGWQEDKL
# How it was run: as §1
# ETV3 = molecular target: T12, ETV3 (Homo sapiens, UniProt P41162-2 1-143); conditions: protein: recombinant; tags: N-terminal GST; dsDNA, one strand shown
# T12 sequence: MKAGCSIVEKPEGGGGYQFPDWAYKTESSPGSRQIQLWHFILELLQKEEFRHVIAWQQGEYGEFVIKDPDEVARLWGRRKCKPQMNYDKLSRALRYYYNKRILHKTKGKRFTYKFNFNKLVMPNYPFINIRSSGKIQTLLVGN
# How it was run: as §1
# ETV6 = ETV6 (Homo sapiens, UniProt P41212 1-452); conditions: protein: recombinant; tags: N-terminal GST; dsDNA, one strand shown
# How it was run: as §1
# Chain of ETV1 (P50549 whole entry): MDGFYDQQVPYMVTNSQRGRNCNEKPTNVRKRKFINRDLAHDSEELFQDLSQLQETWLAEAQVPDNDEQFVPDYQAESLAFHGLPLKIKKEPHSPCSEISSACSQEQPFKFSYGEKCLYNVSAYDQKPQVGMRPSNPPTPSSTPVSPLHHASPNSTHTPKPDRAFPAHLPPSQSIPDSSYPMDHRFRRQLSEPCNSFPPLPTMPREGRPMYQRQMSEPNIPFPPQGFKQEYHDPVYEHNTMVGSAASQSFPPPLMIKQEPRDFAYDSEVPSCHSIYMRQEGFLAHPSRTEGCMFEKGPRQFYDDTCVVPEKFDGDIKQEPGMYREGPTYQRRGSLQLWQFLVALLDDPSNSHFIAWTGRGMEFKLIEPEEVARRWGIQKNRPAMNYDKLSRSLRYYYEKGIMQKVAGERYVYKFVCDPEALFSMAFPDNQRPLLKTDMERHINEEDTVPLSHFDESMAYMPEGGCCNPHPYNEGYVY
# Chain of ELF4 (Q99607 whole entry): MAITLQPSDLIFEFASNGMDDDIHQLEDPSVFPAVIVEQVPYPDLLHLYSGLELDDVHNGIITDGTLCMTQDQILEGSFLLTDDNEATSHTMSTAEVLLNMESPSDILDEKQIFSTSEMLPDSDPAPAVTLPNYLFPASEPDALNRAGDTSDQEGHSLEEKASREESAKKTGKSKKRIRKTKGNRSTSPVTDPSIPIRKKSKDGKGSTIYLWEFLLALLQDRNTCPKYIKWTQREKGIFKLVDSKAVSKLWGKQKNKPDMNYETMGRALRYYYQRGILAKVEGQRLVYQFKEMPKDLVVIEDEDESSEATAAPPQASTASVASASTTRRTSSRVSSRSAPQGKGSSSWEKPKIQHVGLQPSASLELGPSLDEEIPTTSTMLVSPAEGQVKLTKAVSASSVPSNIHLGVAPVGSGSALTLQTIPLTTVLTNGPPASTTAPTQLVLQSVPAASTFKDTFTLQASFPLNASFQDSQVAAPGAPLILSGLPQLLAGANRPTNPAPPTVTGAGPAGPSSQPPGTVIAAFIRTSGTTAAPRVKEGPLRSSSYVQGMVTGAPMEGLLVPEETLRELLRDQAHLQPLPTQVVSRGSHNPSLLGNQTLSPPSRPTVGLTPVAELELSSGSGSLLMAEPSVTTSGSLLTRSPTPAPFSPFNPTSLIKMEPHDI
# Chain of ETV5 (P41161 whole entry): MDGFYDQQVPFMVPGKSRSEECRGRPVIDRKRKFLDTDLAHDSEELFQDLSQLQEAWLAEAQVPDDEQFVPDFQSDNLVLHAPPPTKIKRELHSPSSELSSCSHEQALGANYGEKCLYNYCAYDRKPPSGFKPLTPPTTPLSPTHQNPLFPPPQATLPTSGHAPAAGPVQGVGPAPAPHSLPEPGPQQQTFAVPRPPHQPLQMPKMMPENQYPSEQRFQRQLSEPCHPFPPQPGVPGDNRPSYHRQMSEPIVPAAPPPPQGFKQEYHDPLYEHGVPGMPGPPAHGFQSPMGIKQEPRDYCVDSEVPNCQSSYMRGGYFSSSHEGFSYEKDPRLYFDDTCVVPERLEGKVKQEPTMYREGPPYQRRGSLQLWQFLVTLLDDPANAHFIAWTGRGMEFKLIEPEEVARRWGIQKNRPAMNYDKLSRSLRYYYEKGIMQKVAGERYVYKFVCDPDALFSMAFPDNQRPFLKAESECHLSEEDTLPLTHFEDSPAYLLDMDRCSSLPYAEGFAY
# Chain of CRX (O43186 whole entry): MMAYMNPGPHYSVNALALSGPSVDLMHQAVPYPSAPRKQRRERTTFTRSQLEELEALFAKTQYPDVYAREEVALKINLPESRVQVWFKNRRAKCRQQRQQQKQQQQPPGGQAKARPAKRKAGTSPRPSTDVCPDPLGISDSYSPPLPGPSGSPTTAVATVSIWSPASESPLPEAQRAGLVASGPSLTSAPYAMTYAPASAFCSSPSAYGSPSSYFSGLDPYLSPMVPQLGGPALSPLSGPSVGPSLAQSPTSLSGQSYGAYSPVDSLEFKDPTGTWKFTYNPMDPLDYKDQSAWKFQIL
# Chain of HSF1 (Q00613 whole entry): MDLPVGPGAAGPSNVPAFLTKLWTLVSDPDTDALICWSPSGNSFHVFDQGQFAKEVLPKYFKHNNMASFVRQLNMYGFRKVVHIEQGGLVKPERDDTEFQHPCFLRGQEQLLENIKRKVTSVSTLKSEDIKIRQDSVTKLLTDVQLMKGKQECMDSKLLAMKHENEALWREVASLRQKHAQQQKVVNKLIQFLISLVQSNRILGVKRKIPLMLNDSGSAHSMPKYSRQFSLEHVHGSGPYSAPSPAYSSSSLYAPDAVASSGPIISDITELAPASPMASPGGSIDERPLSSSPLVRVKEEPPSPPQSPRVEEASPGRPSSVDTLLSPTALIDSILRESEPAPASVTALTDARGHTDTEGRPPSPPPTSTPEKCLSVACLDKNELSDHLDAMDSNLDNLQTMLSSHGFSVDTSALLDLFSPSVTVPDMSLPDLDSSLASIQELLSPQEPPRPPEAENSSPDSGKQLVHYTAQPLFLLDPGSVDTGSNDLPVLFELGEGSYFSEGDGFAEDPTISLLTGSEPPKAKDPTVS
# Chain of ETV6 (P41212 whole entry): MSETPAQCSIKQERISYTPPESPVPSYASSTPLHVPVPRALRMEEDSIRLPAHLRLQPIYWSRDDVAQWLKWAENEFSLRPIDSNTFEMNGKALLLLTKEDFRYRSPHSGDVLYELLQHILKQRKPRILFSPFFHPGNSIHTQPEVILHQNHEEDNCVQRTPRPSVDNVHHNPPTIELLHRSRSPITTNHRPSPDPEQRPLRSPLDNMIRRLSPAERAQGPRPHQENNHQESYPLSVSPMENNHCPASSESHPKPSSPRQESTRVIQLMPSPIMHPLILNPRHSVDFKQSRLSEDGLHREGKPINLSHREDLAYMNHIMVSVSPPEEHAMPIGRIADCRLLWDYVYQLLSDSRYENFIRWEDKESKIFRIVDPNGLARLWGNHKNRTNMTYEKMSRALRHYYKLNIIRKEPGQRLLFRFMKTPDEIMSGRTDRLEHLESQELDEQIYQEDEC
sequence,measurement,setting,value
AAAACA,binding signal,FEV,"1.34 fold enrichment (6-mer frequency, TF over GST control)"
same,binding signal,ETV5,"1.31 fold enrichment (6-mer frequency, TF over GST control)"
same,binding signal,HSF1,"1.25 fold enrichment (6-mer frequency, TF over GST control)"
same,binding signal,SPIC,"1.42 fold enrichment (6-mer frequency, TF over GST control)"
same,binding signal,ELF4,"1.39 fold enrichment (6-mer frequency, TF over GST control)"
same,binding signal,ELK4,"1.22 fold enrichment (6-mer frequency, TF over GST control)"
same,binding signal,ETV2,"1.34 fold enrichment (6-mer frequency, TF over GST control)"
same,binding signal,ELF3,"1.38 fold enrichment (6-mer frequency, TF over GST control)"
same,binding signal,CRX,"1.13 fold enrichment (6-mer frequency, TF over GST control)"
same,binding signal,ETV1,"1.37 fold enrichment (6-mer frequency, TF over GST control)"
same,binding signal,ERF,"1.26 fold enrichment (6-mer frequency, TF over GST control)"
same,binding signal,ETV3L,"1.32 fold enrichment (6-mer frequency, TF over GST control)"
same,binding signal,ETS2,"1.38 fold enrichment (6-mer frequency, TF over GST control)"
same,binding signal,SPDEF,"1.29 fold enrichment (6-mer frequency, TF over GST control)"
same,binding signal,ETV7,"1.34 fold enrichment (6-mer frequency, TF over GST control)"
same,binding signal,ELF5,"1.34 fold enrichment (6-mer frequency, TF over GST control)"
same,binding signal,ETV3,"1.31 fold enrichment (6-mer frequency, TF over GST control)"
same,binding signal,ETV6,"1.27 fold enrichment (6-mer frequency, TF over GST control)"

# Source: publication PMC7862700, “An all-to-all approach to the identification of sequence-specific readers for epigenetic DNA modifications on cytosine”
